# Measurements from PubChem BioAssay AID1347423 (Functional Genomics Laboratory (NCATS/FGL), 2020).
# Screen size: about 52,000 sequences; about 210 (0.4%) were called active. The entries come from a sample that favours actives as a whole. Unmarked numbers belong to inactive results.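 Rule for the calls: active = gene whose silencing raises cell survival under the drug, median off-target-corrected z-score across its silencing RNAs 2 or more; inactive = the rest.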
# Assay: Resistance to Poly (ADP-Ribose) Polymerase inhibitor: Gene Identification via Genome-wide siRNA Screen
# Conditions: mouse BRCA2 R2336H ES cells, olaparib, CellTiter-Glo viability; hits give high values
# Excerpt: The role of Poly (ADP-Ribose) Polymerase (PARP) proteins in DNA repair has been elegantly utilized for the synthetic lethality-based treatment of BRCA-deficient tumors by PARP inhibitors. PARP inhibitors are now being used for treatment of BRCA-deficient breast and ovarian cancers. […] While several mechanisms of drug resistance have been identified, majority of these tumors develop drug resistance due to unknown causes. To identified novel regulators of chemo-resistance in BRCA2-mutated cells, we performed a genome wide siRNA library screen. We have found ES cells expressing a hypomorphic allele of BRCA2 to be hypersensitive to PAPP inhibitors (such as olaparib). We used ES cells expressing a mutant allele of BRCA2 that has a single amino acid substitution at position 2336 (arginine to histidine, R2336H). The screen was conducted using an Ambion (Thermo) Silencer Mouse Genome siRNA collection. The library targets 17,575 mouse genes with 3 siRNAs per gene. TET2 (E130014J05Rik) was identified as a top candidate.
# Transfections were performed in 384 well plates (Corning 3707). Plates were coated with 0.1% gelatin in H2O overnight at ambient temperature. Gelatin solution was aspirated (BioTek EL406) and siRNAs were printed using a Bravo VPrep liquid handler integrated within a BioCel automation platform (Agilent). Cell viability was measured using CellTiter Glo (Promega). For transfections, […] of serum free media containing Lipofectamine RNAiMax […] was added to wells containing siRNA (0.8pmol). Lipid and siRNA were allowed to complex for 45 min at ambient temperature before addition of 1000 cells in DMEM, 30% FBS to yield final transfection mixtures containing 20 nM siRNA in DMEM, 15% FBS. PARPi (olaparib, AZD2281) was added 48 h post-transfection (500 nM) and viability (CellTiter Glo, Promega) was assayed 72 h later on a PerkinElmer Envision 2104 Multilabel plate reader. Ambion Silencer Select Negative Control #2 was incorporated on all screening plates (16 wells) and the median negative control value on each plate was used for normalization. An siRNA targeting Trp53 was used as a positive control. This control yielded a median protective effect of ~1.9 fold versus negative control throughout the screen. The median absolute deviation (MAD) based z-score was calculated for each siRNA. Genes were then ranked by taking the median value for all siRNAs tested against a given gene. Scores were also adjusted for seed-based off-target effects to help deprioritize likely false positives.
row,Sequence,z-score
1,CCUUUCAGGCCAAUUGGCATT against Ube2l6,0.111
2,GCAUAUGGUCCACUAAAAATT against Kcnj4,0.316
3,GGAGAGAAAGAAGUUGUUGTT against Lcn5,2.43
4,GGCUUGGAAGGAUUAGAAGTT against 4930418G15Rik,-0.344
5,GCUCUGCUAGUCAACUGCATT against Nrip2,0.681
6,GGACAUAAAAGACUUAAAGTT against Actr8,3.83 (active)
7,GGAGAUUGAUGAGCAUGCCTT against Rab40b,0.456
8,GGGAGUUUAUUCAAAAGUGTT against Nrbp,0.522
9,GUAUGAUGCACUCCAGUUGTT against Hdac8,-1.38
10,CGGCCUGUUAUAAACCUGCTT against 4933409K07Rik,-0.131
11,GGCAAUUGUUUUUAGAGAGTT against 2610510J17Rik,0.946
12,GGAAAGAAAAAAGAUGGUCTT against Riok1,-1.05
13,GGUUAUGAGGCUUAAUAAATT against 2810423G08Rik,1.54
14,GCUGAUGAAGGUGAUACGUTT against Pnma2,0.0302
15,GGAAUUUUCUAUAGUCCGGTT against Flrt2,0.268
16,GCCGACGUAGUGACAUUCUTT against Crybb3,-1.17
17,GUCUGUAUUCCUAGAUUCCTT against Olfr794,0.287
18,GGAAGUCAGACAGAUUUAATT against Prss33,3.17 (active)
19,GGUUAAAGAAGCCAUGAAATT against Olfr480,1.26
20,GCGGCAUAUGCCUACUCUUTT against Slc6a12,-1.46 (active)
21,GCGAACGAAGCAUAAAUGGTT against Mettl1,-0.126
22,GGUGGUUACAACCGAAGCATT against Fus,2.95 (active)
23,GCCCAUGAAUUUUUACUUATT against C330019G07Rik,0.714
24,GGAUUCCCUAUCCCAUACCTT against Araf1,4.36 (active)
25,GGGACCAAGCAGGUAAAAATT against Kif3a,4.17 (active)
26,GGAUAUUGAACACUUCUUGTT against D330017J20Rik,1.25
27,CCUUAUUGGGUCAUAAGCATT against 2210403B10Rik,0.798
28,GCUGAGGGUUGAUUAGUGGTT against H2-Bl,-1.2
29,GGACUUGGAAGUAAUUUUCTT against C230071H18Rik,2.75
30,GGACCAGAAAAUUCACUUUTT against Gdap2,-1.39
